High-throughput results (PubChem)
Rows were chosen to be rich in hits. Some 4.7% of all compounds tested hit in one or more screens of this group.
S2 tox – viability counter-screen for ATXN expression inhibitors; 400,000 tested, 0.49% active; AID 651635; Potency, µM (doses to about 56.7 µM), hits mostly cytotoxic; S2 cells (HEK-293 line with an ATXN2-luciferase reporter) viability, CellTiter-Fluor protease fluorescence, 24 h; note: potency is the fitted concentration of half-maximal effect; nearly all actives have a fitted effect of over 40% in size
ATXN2 expr inh – ATXN2 expression inhibition; HEK-293 ATXN2-luciferase reporter, luminescence, 24 h; Potency, µM (series often up to 57 µM), without a hit: at the highest dose activity change, negative = inhibition, actives largely listed as inhibitors; 360,000 tested, 0.72% active; AID 1745845; note: potency is the fitted concentration of half-maximal effect; % is set by controls: 0 for no effect and ±100 for the full control effect; nearly all actives have a fitted effect of over 55% in size
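ATXN2-luciferase reporter cells (luciferase flanked by upstream and downstream ATXN2 gene portions) were treated 24 h at 37 °C with compounds at up to 57 uM. SteadyGlo luminescence gave expression; GF-AFC fluorescence gave viability.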
TGFb SMAD3 inh – TGF-b pathway inhibition; 410,000 tested, 1.2% active; HepG2 CAGA-GFP TGF-b/SMAD3 reporter, GFP fluorescence, 18 h; TGF-beta stimulated, 500 pg/mL final; Potency, µM (doses to about 46.1 µM), for inactives: at the highest dose activity, negative = inhibition, usual class: inhibitors; AID 588855; note: potency is the fitted concentration of half-maximal effect; % is set by controls: 0 for no effect and ±100 for the full control effect; nearly all actives have a fitted effect of over 65% in size
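First, reporter cells (HEPG2 CAGA-GFP) rested 2 h at 37 degrees C. Next, compounds were pinned in and TGF-beta added to 500 pg/mL final. After 18 h, GFP was imaged per cell and summed per well.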
HepG2 tox – kills HepG2 cells in TGF-b inhibitor counter-screen. HepG2 CAGA-GFP viability, ATP luminescence, 18 h. Potency, µM (titrated, usually from 46.1 µM), for the others: top-dose activity change, negative = cytotoxicity, actives largely listed as cytotoxic. 410,000 tested, 0.76% active. AID 588856; note: potency is the fitted concentration of half-maximal effect
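HepG2 CAGA-GFP cells (1000/well, DMEM with 1% FBS) received compound, then TGF-beta at 500 pg/mL final, and were incubated 18 hours at 37 degrees C. Viability was read by CellTiter-Glo luminescence. Media-only wells were set as complete cell-killing and DMSO as no toxicity.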
DRD3 agonist – activates the human D3 dopamine receptor; max activation, %; P35462; 410,000 tested, 0.58% active; D3R DiscoveRx beta-arrestin cells, luminescence, 90 min; in the data active = max activation above about 30%; note: 0% is about no effect
Target sequence (P35462 whole entry, looked up): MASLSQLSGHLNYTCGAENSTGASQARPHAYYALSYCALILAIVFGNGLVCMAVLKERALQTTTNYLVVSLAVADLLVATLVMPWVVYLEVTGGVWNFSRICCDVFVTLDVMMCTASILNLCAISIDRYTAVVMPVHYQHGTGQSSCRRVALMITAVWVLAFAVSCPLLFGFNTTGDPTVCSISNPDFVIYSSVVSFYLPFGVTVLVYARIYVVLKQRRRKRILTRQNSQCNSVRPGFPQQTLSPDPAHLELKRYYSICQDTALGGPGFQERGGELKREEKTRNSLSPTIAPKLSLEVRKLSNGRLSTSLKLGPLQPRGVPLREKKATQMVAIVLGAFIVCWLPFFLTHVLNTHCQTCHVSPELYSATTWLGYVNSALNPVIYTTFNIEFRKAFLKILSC
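Cells at 1500/well, incubated overnight, then treated with pinned compounds (dopamine as control) for 90 min at 37 degrees C. DiscoveRx reagent added for 30 - 60 minutes at room temperature; luminescence read.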
DRD3 antagonist – antagonists of human D3 dopamine receptor; P35462; D3R cells, DiscoveRx beta-arrestin luminescence, antagonist mode; stronger effect = lower value; max response, negative = inhibition, %; 360,000 tested, 2.5% active; in the data active = max response below about -50%; inconclusive = no clear call, values can overlap the other calls; note: % is set by controls: 0 for no effect and ±100 for the full control effect
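Cells expressing the human receptor were seeded at 1500 cells/well, incubated overnight at 37 degrees C in 5% CO2, then exposed to library compounds with dopamine controls for 90 minutes at 37 degrees C before luminescent detection.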
* marks the source's active call; other numbers are inactive results. Unless noted, calls come from the whole dose curve; as a rule, active = well fitted curve in the direction sought with a large enough effect; inconclusive = small, poorly fitted or top-dose-only effect, or another doubt; inactive = no such curve, though single readings can be large; an effect the other way counts as inactive or inconclusive.

What do the screens show for `CC(C)(C)C(=O)C(Cc1ccccc1Cl)n1cncn1` (stereo unspecified)?
S2 tox: inactive; ATXN2 expr inh: 3%; TGFb SMAD3 inh: -1%; HepG2 tox: -9%; DRD3 agonist: 3; DRD3 antagonist: 16

Results for Cc1csc2c(NC3CCN(Cc4ccccc4)CC3)ncnc12 ?
S2 tox: inactive; ATXN2 expr inh: inconclusive; TGFb SMAD3 inh: -2%; HepG2 tox: 13%; DRD3 agonist: -21; DRD3 antagonist: -81*

Results for Cc1cc(C)c2c(N)c(C(=O)Nc3ncc(C)s3)sc2n1 ?
S2 tox: inactive; ATXN2 expr inh: 2.5µM*; TGFb SMAD3 inh: 0%; HepG2 tox: -53%; DRD3 agonist: -10; DRD3 antagonist: 15

How did COc1ccc(CN(C(=O)c2ccc(OCC(C)C)cc2)C2CCS(=O)(=O)C2)cc1 (stereo unspecified) do in these assays?
S2 tox: inactive; ATXN2 expr inh: -7%; TGFb SMAD3 inh: 0%; HepG2 tox: -32%; DRD3 agonist: -8

How did CC(C)(C)OC(=O)N1CCC(c2c(C(=O)Nc3ccc4c(c3)OCCO4)cnn2-c2ccc(F)cc2)CC1 do in these assays?
S2 tox: inconclusive; ATXN2 expr inh: -22%; TGFb SMAD3 inh: inconclusive; HepG2 tox: -14%; DRD3 agonist: 2

Results for O=C(c1cccc2ccccc12)N1CCC(N2CCN(c3ccccc3)CC2)CC1 ?
S2 tox: inactive; ATXN2 expr inh: -9%; TGFb SMAD3 inh: -11%; HepG2 tox: -1%; DRD3 agonist: 75*; DRD3 antagonist: -58*

How did O=C(NC1CCN(Cc2ccccc2)CC1)c1ccc(Cl)cc1Cl do in these assays?
S2 tox: inactive; TGFb SMAD3 inh: -22%; HepG2 tox: -37%; DRD3 agonist: -21; DRD3 antagonist: inconclusive

Results for O=Nc1c(-c2c(O)[nH]c3cc(Br)ccc23)[nH]c2ccccc12 ?
S2 tox: 11µM*; ATXN2 expr inh: inconclusive; TGFb SMAD3 inh: 8.9µM*; HepG2 tox: 7.9µM*; DRD3 agonist: -34; DRD3 antagonist: -8

How did CCCCCCCN(CC)CCCC(O)c1ccc(NS(C)(=O)=O)cc1 (stereo unspecified) do in these assays?
S2 tox: inactive; ATXN2 expr inh: inconclusive; DRD3 agonist: -26

What do the screens show for `C=CC[n+]1cccc2cccc(O)c21`?
TGFb SMAD3 inh: 1%; HepG2 tox: -1%

What do the screens show for `Cc1cc(C)n(-c2cccc(C(=O)NCC3Cc4cc(Cl)cc(-c5cnccn5)c4O3)c2)n1` (stereo unspecified)?
S2 tox: inactive

What do the screens show for `Cc1cc2c(cc1[N+](=O)[O-])NC(CNC(C)C)CC2` (stereo unspecified)?
S2 tox: inactive; ATXN2 expr inh: -27%; TGFb SMAD3 inh: 0%; HepG2 tox: -3%; DRD3 agonist: -7; DRD3 antagonist: -83*

What do the screens show for `Cc1ccc(C(=O)N2CCN(c3ccc(NC(=O)c4ccc5c(c4)OCCO5)cc3)CC2)cc1`?
S2 tox: inactive; ATXN2 expr inh: inconclusive; TGFb SMAD3 inh: 0%; HepG2 tox: 2%; DRD3 agonist: 18; DRD3 antagonist: 61

How did O=C(Nc1ccc(C(F)(F)F)cc1)C1(c2cccs2)CCOCC1 do in these assays?
S2 tox: inactive; ATXN2 expr inh: -14%; TGFb SMAD3 inh: -20%; HepG2 tox: -18%; DRD3 agonist: -6

What do the screens show for `Cc1cc(CNC(=O)c2cnn(-c3nccc(-c4ccc5c(c4)OCO5)n3)c2C2CC2)on1`?
S2 tox: inactive

How did Cc1ccc(C)n1-c1nnc(N2CCCC(C(=O)Nc3ccc(C(C)C)cc3)C2)s1 (stereo unspecified) do in these assays?
S2 tox: inactive; ATXN2 expr inh: -11%; TGFb SMAD3 inh: 7.9µM*; HepG2 tox: -50%; DRD3 agonist: -18

How did COc1ccc([N+](=O)[O-])c(S(=O)(=O)c2ccccc2)n1 do in these assays?
ATXN2 expr inh: 12µM*; TGFb SMAD3 inh: 3.2µM*; HepG2 tox: 14µM*; DRD3 agonist: -45; DRD3 antagonist: -76*
